# Screening results: PubChem BioAssay, National Center for Advancing Translational Sciences (NCATS)
# The list is not random: actives were taken first. Their share in the collection is about 8.6%.
# LASV entry inh: qHTS for Inhibitors of binding or entry into cells for Lassa Virus; Lassa virus pseudotyped entry inhibition, cell-based qHTS; Potency, µM (titrated, usually from 49.2 µM), actives largely listed as inhibitors; 18,000 compounds, 4.1% hits
# Marburg entry: qHTS for Inhibitors of binding or entry into cells for Marburg Virus; Marburg virus pseudotype entry/binding inhibition, cell-based; Potency, µM (highest dose often 49.2 µM), usual class: inhibitors; 18,000 compounds, 6.5% hits
# Hits are given with their value; – = inactive; ? = inconclusive; · = no result given; ! = repeats disagree; [ ] = another dose, or the depositor's remark. Calls follow the shape of the full dose curve; tested in HEK293 cells.
SMILES,LASV entry inh,Marburg entry
COCc1cc(O)c(O)c(O)c1-c1c(COC)cc(O)c(O)c1O,–,7.94µM
CC(=O)OC1CC(OC(C)=O)[C@]2(C)C(CC(OC(C)=O)[C@]3(C)C2CC[C@@]2(C)C(c4ccoc4)C[C@H]4O[C@]432)C1(C)C (some centres undefined),–,–
CN1CCN(c2ncnc3ccc(-c4ccccc4C#N)cc23)CC1,–,–
Clc1ccc(Cn2c(CN3CCCC3)nc3ccccc32)cc1,–,–
COc1cc(Br)c(C[N+]2(CCOCCC3CCC4CC3C4(C)C)CCOCC2)cc1OC (centres undefined),4.5µM,?
O=C(OC1Cc2c(O)cc(O)cc2OC1c1cc(O)c(=O)c2c(O)c(O)cc(C3Oc4cc(O)cc(O)c4CC3OC(=O)c3cc(O)c(O)c(O)c3)c2c1)c1cc(O)c(O)c(O)c1 (centres undefined),–,1.3µM
Cc1ccccc1-c1ccc(CN2CCc3nnc(CNC(=O)c4ccccn4)n3CC2)cc1,–,–
COC1=CC2C(=O)C(C1=O)[C@H](c1ccccc1)[C@H]2C (some centres undefined),–[8.59 µM],–[8.59 µM]
CCN1CCN(c2cc(-c3ccc(F)cc3)c3c(n2)CCCCCC3)CC1,13µM,7.9µM
COc1ccc(N2C[C@H](Cc3ccccc3)[C@@H](CC(=O)Nc3ccccc3)C2=O)cc1,·,–
COc1ccc(C[C@@H]2NC[C@H](O)[C@@H]2OC(C)=O)cc1,0.011µM,?
N[C@H](C(=O)O)[C@H](O)C(=O)O,?,14µM!
Cc1nc(NCc2c(C)nn(C)c2Cl)sc1-c1ccn(CC2COc3ccccc3O2)n1 (centres undefined),–,–
COc1ccc2c(c1)CCc1cnc(-n3ncc(C(=O)N(C)CCc4ccccn4)c3C)nc1-2,?,–
Cc1c(C(=O)NCCN2CCC(c3ccccc3)CC2)cnn1-c1nccc(-c2cccs2)n1,–,12.6µM
Cc1cc(-c2ccco2)cc(C)c1C=Cc1cncc(-c2nn[nH]n2)c1,–,?
C=CCN(C)C1=NC(c2ccccc2)C(C(=O)OC)=C(C)N1CCOC (centres undefined),–[8.59 µM],–[8.59 µM]
COc1cc2c(cc1CC=C(C)C)C(=O)C[C@@H](c1ccc(O)cc1)O2,8.91µM,?
COc1cc(SC)ccc1C(=O)N1CCC(Cc2ccccc2)CC1,11µM,–
CC(C)=CCCC(C)=CC=CC1=CC2(C)CC1(C)C(C=C(C)CCC=C(C)C)CC2=O (centres undefined),–[8.59 µM],?
CCN(CC)CCCC(C)Nc1cc(/C=C/c2ccccc2Cl)nc2cc(Cl)ccc12 (centres undefined),?,15.8µM
COc1ccc2c(c1)[C@@]1(OCCC=C[C@@H]1C)C(=O)N2CC1CC1,–[8.59 µM],–[8.59 µM]
CC(C)(C)OC(=O)N[C@@H](Cc1c[nH]c2ccccc12)C(=O)O,–,–
O=C1NC(=S)NC(=O)C1C(=O)Nc1ccccc1,–,–
C=CCN1CC[C@]23c4c5ccc(O)c4OC2C(=O)CC[C@]3(O)C1C5 (some centres undefined),–,–
SMILES,LASV entry inh,Marburg entry
COc1ccc2c(c1)O[C@@H](c1ccc3c(c1)OCO3)[C@H](OC(=O)NS(=O)(=O)c1ccc(F)cc1)C2=O,–,–
O=S1(=O)c2cccc(Cl)c2OC[C@H](c2ccccc2)N1Cc1ccc(F)cc1F,–,?
CCCCCCN1C[C@H](O)[C@@H](n2cc(COC(=O)c3ccccc3)nn2)C[C@H]1c1ccccc1,–,?
COC1=C(C(=O)c2ccccc2)C(=O)[C@@]2(CC=C(C)C)CC(C#N)C[C@@]1(CC=C(C)C)C2=O (some centres undefined),?,–[8.59 µM]
CCn1c(-c2nonc2N)nc2c(C#CC(C)(C)O)ncc(OCC3CCNCC3)c21,·,1.77µM
CO[C@@H]1CC[C@@]2(C)[C@@H](CC[C@@]3(C)[C@H]2CC=C2[C@H]4CC(C)(C)[C@H](O)[C@@H](OC(C)=O)[C@]4(CO)[C@H](O)C[C@]23C)[C@@]1(C)CO (tested in a mixture with another compound),–,–
Cc1cc(=O)oc2cc(NC(=O)C(CCCCN)NC(=O)C(CC3CCCCC3)NC(=O)OCC3c4ccccc4-c4ccccc43)ccc12 (centres undefined),–,–
CN(C)CCCn1cc(C2=C(c3c[nH]c4ccccc34)C(=O)NC2=O)c2ccccc21,?,7.08µM
CC(=C\c1ccccc1)/C=C1/SC(=S)N(CC(=O)O)C1=O,–,–
O=C1CCCC=C1C(CCc1ccccc1)OC(=O)c1ccc(Br)cc1 (centres undefined),–[8.59 µM],–[8.59 µM]
C=C1Cc2c(Cl)cc3[nH]c4c5c3c2[C@@]2(O)[C@@H]1C[C@@H]2C(C)(C)O[C@H]5[C@@H]1CC[C@@]2(O)[C@@]35O[C@@H]3[C@@H](O)[C@@H](C(=O)O)O[C@H]5CC[C@]2(C)[C@@]41C,28µM,?
Nc1nc(-c2nn(Cc3ccccc3F)c3ncccc23)ncc1C1CC1,0.891µM,0.562µM
CCCCCC1C(=O)O[C@H](C)[C@@H](NC(=O)c2cccc(NC=O)c2O)C(=O)OC(C)C1OC(=O)CC(C)C (some centres undefined),?,0.1µM
COc1cc(Nc2c(C#N)cnc3cc(OCCCN4CCN(C)CC4)c(OC)cc23)c(Cl)cc1Cl,?,7.1µM
CC(C)=CCN1CC[C@]2(C)c3cc(O)ccc3C[C@H]1[C@H]2C,–,?
CN(C)C(=O)c1ccc(-c2nc(Nc3ccc(F)cc3)c3ccccc3n2)cc1,–,–
COC1(CS(=O)c2ccccc2)CCN(CCc2c[nH]c3ccc(F)cc23)CC1 (centres undefined),–,15.8µM
COc1cc2c(cc1O)C[C@H]1c3c(cc(O)c(OC)c3-2)CCN1C,–,–
O=C(CCC1CCN(Cc2ccccc2)CC1)c1ccc2c(c1)NCCCC2,?,14.1µM
C[C@@H]1O[C@H](O[C@@H]2CC[C@@]3(C=O)[C@H]4CC[C@@]5(C)[C@@H](C6=CC(=O)OC6)CC[C@@]5(O)[C@@H]4CC[C@]3(O)C2)C[C@H](O)[C@@H]1O,3.5µM,3.5µM
C=CCCN1C=C(C(=O)OCC)C(c2ccccc2)NC1=O (centres undefined),–[8.59 µM],?
NCCCCCCCCCCNS(=O)(=O)c1cccc2c(Cl)cccc12,?,–
C[C@@H]1C/C=C/C=C/C=C/C=C/[C@H](O[C@@H]2O[C@H](C)[C@@H](O)[C@H](N)[C@@H]2O)C[C@@H]2O[C@](O)(C[C@@H](O)C[C@H]3O[C@@H]3/C=C/C(=O)O1)C[C@H](O)[C@H]2C(=O)O,–,–
N=C(N)N1Cc2ccccc2C(O)C1 (centres undefined),–,–
Cc1cc(O)c2c(c1)C(=O)c1cccc(O)c1C2=O,–,–
SMILES,LASV entry inh,Marburg entry
Oc1cc(O)c2c(c1)OC(c1cc(O)c(O)c(O)c1)C(O)C2 (centres undefined),–,?
C=C(C)C(=O)OC[C@@H]1CN2[C@H](c3ccc(Br)cc3)[C@H](C)CC[C@H]2C(=O)O1,–[8.59 µM],–[8.59 µM]
CCC1(C2CCN(Cc3cccc4ccccc34)CC2)NC(=O)N(Cc2ccc3c(c2)OCO3)C1=O (centres undefined),–,?
NC(=NCCc1ccc(I)cc1)SCCCc1cnc[nH]1,–,22µM
c1ccc2c(N3CCCCCC3)nc(CN3CCCCC3c3nccs3)nc2c1 (centres undefined),–,?
CN1C2CCC1CC(C(=O)OC(CO)c1ccccc1)C2 (centres undefined),–,–
CN1CCCC(CC2c3ccccc3Sc3ccccc32)C1 (centres undefined),?,7.9µM
Cc1ccsc1C(=CCCN1CCC[C@@H](C(=O)O)C1)c1sccc1C,–,–
COC(=O)[C@@H]1C[C@@]23C(=NN=C(SC)C2Nc2ccccc23)N1C(C)=O (some centres undefined),–[8.59 µM],–[8.59 µM]
O=C(OC[C@H]1O[C@](O)(COC(=O)c2cccnc2)[C@@H](OC(=O)c2cccnc2)[C@@H]1OC(=O)c1cccnc1)c1cccnc1,–,–
